# Data reported in PubChem BioAssay (EPA / NIEHS).
# Records with an inconclusive call do not appear. Active and inactive are the calls of the source. The calls were made as follows: active = hit-call score of the fitted dose curve at least 0.9, where 1 is the maximum; inconclusive = response in the unintended direction; inactive = score below 0.9.
# Assays:
# [1] = target: human Purinergic Receptor P2Y, P2RY1 (gene 5028) (UniProt P47900); assay: NVS_GPCR_hPY2: NovaScreen (NVS) G Protein-Coupled Receptor Assay for human Purinergic Receptor P2Y (AID 2283281)
# Summary of the method: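 Cell-free radioligand binding using U937-derived protein, 1 h after dosing, filter-based scintillation counting. Screened in duplicate at 25 uM; actives rerun as concentration-response up to 50 uM; loss of signal versus DMSO.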
# [2] = target: human Orphanin, Opioid Related Nociceptin Receptor 1 (ORL1), OPRL1 (gene 4987) (UniProt P41146); assay: NVS_GPCR_hORL1: NovaScreen (NVS) G Protein-Coupled Receptor Assay for human Orphanin, Opioid Related Nociceptin Receptor 1 (ORL1) (AID 2283283)
# Summary of the method: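 Filter-based radioligand displacement with receptor extracted from HEK293 cells, read 1 hour after dosing by scintillation counting. Duplicate single-point screen at 25 uM; qualifying chemicals then run in concentration-response to 50 uM, analysed relative to DMSO.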
# [3] = tested on: 5-hydroxytryptamine receptor 2C (pig); assay: NVS_GPCR_p5HT2C: NovaScreen (NVS) G Protein-Coupled Receptor Assay for pig Serotonin, 5-Hydroxytryptamine Receptor 2C (5HT2C) (AID 2283288)
# Summary of the method: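 Pig choroid plexus membranes; radioligand competitive binding, filter-based scintillation counting, read 1 h after dosing. Primary screen in duplicate at 25 uM; actives then run as concentration series; loss of signal versus DMSO baseline.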
# [4] = target: rat Adrenergic, Alpha 1, Non-selective Receptor (Adra1), Adra1a (gene 29412) (UniProt P43140); assay: NVS_GPCR_rAdra1_NonSelective: NovaScreen (NVS) G Protein-Coupled Receptor Assay for rat Adrenergic, Alpha 1, Non-selective Receptor (Adra1) (AID 2283289)
# Summary of the method: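 Rat forebrain membranes; radioligand displacement read by filter-based scintillation counting 1 h after dosing. Primary screen in duplicate at 25 uM; hits (e.g. ≥30% inhibition) rerun as concentration–response to 50 uM max. Fitted versus DMSO.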
# [5] = tested on: guinea pig Atrionatriuretic Peptide Receptor A (ANPA), gene 100135578; assay: NVS_GPCR_gANPA: NovaScreen (NVS) G Protein-Coupled Receptor Assay for guinea pig Atrionatriuretic Peptide Receptor A (ANPA) (AID 2283291)
# Experimental: NVS_GPCR_gANPA is a biochemical, single-readout assay that uses extracted gene-proteins from Guinea pig cerebellar membranes in a tissue-based cell-free assay. Measurements were taken 1 hour after chemical dosing in a 96-well plate.NVS_GPCR_gANPA is one of one assay component(s) measured or calculated from the NVS_GPCR_gANPA assay. It is designed to make measurements of radioligand binding, a form of binding reporter, as detected with scintillation counting signals by Filter-based radiodetection technology.Data from the assay component NVS_GPCR_gANPA was analyzed into 1 assay endpoint. This assay endpoint, NVS_GPCR_gANPA, was analyzed in the positive analysis fitting direction relative to DMSO as the negative control and baseline of activity. Using a type of binding reporter, loss-of-signal activity can be used to understand changes in the binding as they relate to the gene Nppa. Furthermore, this assay endpoint can be referred to as a primary readout, because the performed assay has only produced 1 assay endpoint. To generalize the intended target to other relatable targets, this assay endpoint is annotated to the lyase intended target family, where the subfamily is guanylyl cyclase. […]
# [6] = target: mouse Cholecystokinin, CCK2 Receptor (CCKB), Cckbr (gene 12426) (UniProt P56481); assay: NVS_GPCR_mCKKBCentral: NovaScreen (NVS) G Protein-Coupled Receptor Assay for mouse Cholecystokinin, CCK2 Receptor (CCKB) (AID 2283293)
# Summary of the method: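 Radioligand displacement binding on mouse forebrain membranes, 2 h exposure, filter-based scintillation counting. Primary screen in duplicate at 25 uM; actives (e.g. ≥30% inhibition) retested in concentration-response up to 50 uM; loss of binding signal relative to DMSO.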
# [7] = target: rat Serotonin, 5-Hydroxytryptamine Receptor (5HT), Non-Selective Binding, Htr1a (gene 24473) (UniProt P19327); assay: NVS_GPCR_r5HT_NonSelective: NovaScreen (NVS) G Protein-Coupled Receptor Assay for rat Serotonin, 5-Hydroxytryptamine Receptor (5HT), Non-Selective Binding (AID 2283295)
# Summary of the method: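 Radioligand displacement on rat cortical membranes, 1 h incubation, filter-based scintillation counting. Primary duplicates at 25 uM, actives retested in concentration series; loss of signal fitted against DMSO as baseline.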
# rat Adrenergic, Alpha 1, Non-selective Receptor (Adra1), Adra1a (gene 29412), sequence (P43140 whole entry, looked up): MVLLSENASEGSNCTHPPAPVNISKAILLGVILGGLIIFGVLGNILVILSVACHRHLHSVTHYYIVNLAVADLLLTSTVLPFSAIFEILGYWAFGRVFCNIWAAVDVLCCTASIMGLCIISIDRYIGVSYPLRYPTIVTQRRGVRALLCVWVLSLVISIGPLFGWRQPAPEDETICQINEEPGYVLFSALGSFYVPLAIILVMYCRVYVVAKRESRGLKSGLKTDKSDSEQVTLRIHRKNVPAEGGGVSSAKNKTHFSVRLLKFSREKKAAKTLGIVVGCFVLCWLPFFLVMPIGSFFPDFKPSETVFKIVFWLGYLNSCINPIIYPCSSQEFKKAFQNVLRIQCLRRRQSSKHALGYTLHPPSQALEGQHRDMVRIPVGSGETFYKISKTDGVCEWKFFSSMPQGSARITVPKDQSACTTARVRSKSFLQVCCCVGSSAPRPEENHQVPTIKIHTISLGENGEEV
# mouse Cholecystokinin, CCK2 Receptor (CCKB), Cckbr (gene 12426), sequence (P56481 whole entry, looked up): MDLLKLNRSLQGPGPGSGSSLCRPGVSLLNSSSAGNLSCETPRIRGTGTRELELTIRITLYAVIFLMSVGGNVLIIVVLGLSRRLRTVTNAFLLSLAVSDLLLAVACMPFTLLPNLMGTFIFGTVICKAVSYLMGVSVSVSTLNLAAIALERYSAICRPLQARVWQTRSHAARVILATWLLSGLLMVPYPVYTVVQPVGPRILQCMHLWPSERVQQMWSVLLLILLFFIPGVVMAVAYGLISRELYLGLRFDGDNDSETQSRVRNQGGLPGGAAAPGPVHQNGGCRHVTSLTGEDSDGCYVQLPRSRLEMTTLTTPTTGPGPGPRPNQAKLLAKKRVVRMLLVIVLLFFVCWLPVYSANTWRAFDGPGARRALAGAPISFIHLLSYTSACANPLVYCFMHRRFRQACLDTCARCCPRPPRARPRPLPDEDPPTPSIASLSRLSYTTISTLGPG
# rat Serotonin, 5-Hydroxytryptamine Receptor (5HT), Non-Selective Binding, Htr1a (gene 24473), sequence (P19327 whole entry, looked up): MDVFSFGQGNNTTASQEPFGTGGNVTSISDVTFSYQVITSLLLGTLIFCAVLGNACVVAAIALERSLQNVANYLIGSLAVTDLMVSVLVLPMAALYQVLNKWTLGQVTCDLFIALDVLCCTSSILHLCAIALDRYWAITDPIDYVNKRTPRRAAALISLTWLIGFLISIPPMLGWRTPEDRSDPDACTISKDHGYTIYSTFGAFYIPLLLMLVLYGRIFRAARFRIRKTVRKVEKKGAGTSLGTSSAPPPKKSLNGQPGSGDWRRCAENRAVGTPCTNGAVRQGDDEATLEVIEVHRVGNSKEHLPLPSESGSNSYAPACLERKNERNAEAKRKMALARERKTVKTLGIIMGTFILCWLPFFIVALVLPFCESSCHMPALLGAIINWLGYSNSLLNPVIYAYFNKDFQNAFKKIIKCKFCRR
# human Orphanin, Opioid Related Nociceptin Receptor 1 (ORL1), OPRL1 (gene 4987), sequence (P41146 whole entry, looked up): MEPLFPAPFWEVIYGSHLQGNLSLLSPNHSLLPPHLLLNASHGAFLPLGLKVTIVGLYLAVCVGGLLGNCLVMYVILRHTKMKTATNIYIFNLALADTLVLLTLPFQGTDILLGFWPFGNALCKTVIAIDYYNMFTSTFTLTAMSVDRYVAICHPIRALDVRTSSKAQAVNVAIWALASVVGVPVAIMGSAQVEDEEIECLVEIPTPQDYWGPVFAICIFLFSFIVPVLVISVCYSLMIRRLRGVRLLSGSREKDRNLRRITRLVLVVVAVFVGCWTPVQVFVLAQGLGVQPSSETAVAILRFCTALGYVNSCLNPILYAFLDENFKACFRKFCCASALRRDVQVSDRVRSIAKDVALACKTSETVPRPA
# human Purinergic Receptor P2Y, P2RY1 (gene 5028), sequence (P47900 whole entry, looked up): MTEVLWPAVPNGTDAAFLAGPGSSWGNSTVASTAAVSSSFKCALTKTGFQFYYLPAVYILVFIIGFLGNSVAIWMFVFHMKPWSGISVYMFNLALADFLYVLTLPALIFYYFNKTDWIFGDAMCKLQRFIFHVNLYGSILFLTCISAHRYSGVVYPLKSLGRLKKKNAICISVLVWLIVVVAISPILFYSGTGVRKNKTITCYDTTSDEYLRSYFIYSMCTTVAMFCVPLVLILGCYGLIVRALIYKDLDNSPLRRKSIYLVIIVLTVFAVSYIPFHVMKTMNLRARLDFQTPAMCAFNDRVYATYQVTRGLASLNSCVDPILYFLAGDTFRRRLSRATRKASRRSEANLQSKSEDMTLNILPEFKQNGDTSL
smiles,measurement,setting,value
O=c1ssc(Cl)c1Cl,outcome,[1],inactive
CC1(C)CN=C(NN=C(/C=C/c2ccc(C(F)(F)F)cc2)/C=C/c2ccc(C(F)(F)F)cc2)NC1,AC50,[2],37.2 µM (active)
Cc1ccc(O)cc1C,AC50,[3],21.1 µM (active)
c1ccc2c(c1)Nc1ccccc1S2,outcome,[3],inactive
same,outcome,[4],inactive
CC(Cc1ccc(OCC(=O)O)cc1)NCC(O)c1csc(C(F)(F)F)n1 (centres undefined),outcome,[5],inactive
O=[N+]([O-])c1ccccc1,outcome,[5],inactive
CCC(C)(C)c1ccc(O)cc1,outcome,[6],inactive
Cc1ccc([N+](=O)[O-])cc1C,outcome,[7],inactive
